Compounds with a hit are over-represented: about 3.1% of the library has one in this group of screens.
CF NFkB block – inhibitors of cystic fibrosis induced NF-kB | KKLEB NF-kB-GFP reporter, PAF-induced, GFP fluorescence overnight | inhibition, % at 5 µM | 0.86% of 360,000 active;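 active = at least 50% inhibition at 5 µM, scaled per plate between neutral and stimulator controls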;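 note: PAF is a Pseudomonas aeruginosa culture filtrate used as stimulus; plate controls were PAF-stimulated DMSO wells for no effect and unstimulated DMSO wells for full effect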
HIF-2a block – blocks HIF-2a reporter activity | 786-0 RCC cells HIF-2a reporter, luciferase luminescence, overnight | inhibition, % at 18.8 µM | 0.72% of 360,000 active;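 active = inhibition of the luminescence signal of 40% or more relative to plate controls, in a single-dose primary screen at 18.75 µM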
PPC-1+TRAIL kill – PPC-1 cancer cell killing with TRAIL present. 0.41% of 220,000 active. cell killing (% activity), % at 4 µM or 5 µM. PPC-1 cells + TRAIL, ATPLite viability luminescence;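 active = cell killing above 50% in the first pass at 4 µM, then a duplicate retest at 5 µM averaging 50% or more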;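 note: plate controls were cells with TRAIL plus DMSO for no effect and medium-only wells lacking cells for full effect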
KKLEB cytotox – counter-screen for CF NF-kB inhibitors: cytotoxicity; KKLEB CF airway cells viability, ATPlite luminescence, overnight; active compounds read low; cells stimulated with P. aeruginosa culture filtrate; activity change (cytotoxicity), % at 5 µM; 0.36% of 360,000 active;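 active = corrected activity change at or below -50% at 5 µM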
Peg3 prom inh – reduces Peg3 promoter-driven luciferase expression in HeLa. HeLa PEG-Prom luciferase reporter, luminescence, overnight. inhibition, % at 20 µM. 1.7% of 360,000 active. AID 588405;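 active = inhibition of at least 50% at 20 µM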
TRAIL sens C8 – caspase-8 TRAIL sensitization. NB7+C8 cells + TRAIL, ATPlite viability luminescence. inhibition (viability loss, TRAIL sensitization), % at 10 µM. 1% of 360,000 active. AID 624354;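 active = compounds causing at least 50% loss of cell viability in the single-dose screen, relative to plate controls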
* marks the source's active call; other numbers are inactive results.

What do the screens show for `COCCNC(=O)c1cc(-c2ccc(-c3ccccc3)cc2)nc2ccccc12`?
CF NFkB block: -30; HIF-2a block: -282; KKLEB cytotox: -1; Peg3 prom inh: -216; TRAIL sens C8: 56*

Results for COc1cc(C(=O)ON=C2C3CC4CC(C3)CC2C4)cc(OC)c1OC ?
CF NFkB block: 4; HIF-2a block: -6; KKLEB cytotox: 4; Peg3 prom inh: 76*; TRAIL sens C8: 29

How did CCOC(=O)c1cnc2c(-c3ccccc3)c(-c3ccccc3)nn2c1C do in these assays?
CF NFkB block: 10; HIF-2a block: -10; KKLEB cytotox: 10; Peg3 prom inh: 19; TRAIL sens C8: -1

How did COc1cc(/C=C/C(=O)c2cccc([N+](=O)[O-])c2)cc(OC)c1OC do in these assays?
CF NFkB block: 24; HIF-2a block: 38; PPC-1+TRAIL kill: 4; KKLEB cytotox: -3; Peg3 prom inh: 105*; TRAIL sens C8: 8

How did COc1ccc2nc(C)cc(N/N=C/c3cccc(OC)c3O)c2c1 do in these assays?
CF NFkB block: -85; HIF-2a block: 17; KKLEB cytotox: -2; Peg3 prom inh: 111*; TRAIL sens C8: 51*

How did O=C1/C(=C/c2ccccc2F)SC(=S)N1CCC(=O)N1CCCCC1CCO (stereo not drawn) do in these assays?
CF NFkB block: -1; HIF-2a block: 4; KKLEB cytotox: 1; Peg3 prom inh: 53*; TRAIL sens C8: 11

Results for COc1ccc(-c2nnc(NC(=O)c3ccc(S(=O)(=O)N4CCCc5ccccc54)cc3)o2)cc1 ?
CF NFkB block: 5; HIF-2a block: 19; PPC-1+TRAIL kill: 1; KKLEB cytotox: -3; Peg3 prom inh: 53*; TRAIL sens C8: 15

What do the screens show for `CC(=O)c1ccc(N2CCN(C(=O)c3cc(-c4cccnc4)nc4ccc(Br)cc34)CC2)cc1`?
CF NFkB block: -8; HIF-2a block: -22; PPC-1+TRAIL kill: 19; KKLEB cytotox: -4; Peg3 prom inh: 16; TRAIL sens C8: -26

What do the screens show for `OC1CCN(Cc2nc(Cc3ccccc3Cl)no2)CC1`?
CF NFkB block: -4; HIF-2a block: -6; PPC-1+TRAIL kill: -8; KKLEB cytotox: -1; Peg3 prom inh: 1; TRAIL sens C8: -3

How did O=c1c2[nH]c3ccccc3c2ncn1C1CCCCC1 do in these assays?
CF NFkB block: -4; HIF-2a block: -176; PPC-1+TRAIL kill: 16; KKLEB cytotox: 4; Peg3 prom inh: -156; TRAIL sens C8: 69*

How did CCN(CC(=O)NCc1ccc(Cl)cc1)C(=O)COc1ccc(Cl)cc1Br do in these assays?
CF NFkB block: -42; HIF-2a block: -18; KKLEB cytotox: 11; Peg3 prom inh: 22; TRAIL sens C8: 8

What do the screens show for `CC(=O)c1ccc(NC(=O)Nc2ccncc2)cc1`?
CF NFkB block: 2; HIF-2a block: -81; PPC-1+TRAIL kill: -1; KKLEB cytotox: 10; Peg3 prom inh: -56; TRAIL sens C8: 19

What do the screens show for `CS(=O)(=O)N(CCC#N)Cc1ccc(/C=C2\C(=O)Nc3ccccc32)o1`?
CF NFkB block: 50*; HIF-2a block: 18; PPC-1+TRAIL kill: 7; KKLEB cytotox: -6; Peg3 prom inh: 16; TRAIL sens C8: -15

Results for O=C(/C=C/c1ccco1)Oc1cc(Br)cc(/C=N/NC(=O)c2ccccc2O)c1 ?
CF NFkB block: 12; HIF-2a block: -165; PPC-1+TRAIL kill: 52*; KKLEB cytotox: -18; Peg3 prom inh: 16; TRAIL sens C8: 44

Results for CCCN(CCC)c1nc(N)nc(-c2cc(Cl)ccc2OC)n1 ?
CF NFkB block: 13; HIF-2a block: 13; PPC-1+TRAIL kill: 4; KKLEB cytotox: -16; Peg3 prom inh: 28; TRAIL sens C8: -2

How did Cc1sc(NC(=O)/C=C/c2ccc(C(C)C)cc2)c(C#N)c1C do in these assays?
CF NFkB block: 6; HIF-2a block: -11; PPC-1+TRAIL kill: 4; KKLEB cytotox: -6; Peg3 prom inh: 3; TRAIL sens C8: 19

How did CCc1ccc(C(=O)Nc2nc(C)cs2)s1 do in these assays?
CF NFkB block: -6; HIF-2a block: 56*; KKLEB cytotox: -2; Peg3 prom inh: -108; TRAIL sens C8: 36

What do the screens show for `CN(C)c1ccc(/C=C2\CCCCC2=O)cc1`?
CF NFkB block: 10; HIF-2a block: -187; PPC-1+TRAIL kill: 36; KKLEB cytotox: -1; Peg3 prom inh: -237; TRAIL sens C8: 9

How did COc1ccc2oc(C(=O)Nc3ccccn3)c(C)c2c1 do in these assays?
CF NFkB block: -40; HIF-2a block: -91; KKLEB cytotox: 0; Peg3 prom inh: -174; TRAIL sens C8: 62*

What do the screens show for `Oc1cccc(Nc2c3ccccc3nc3ccccc23)c1`?
CF NFkB block: -96; HIF-2a block: 40; KKLEB cytotox: -11; Peg3 prom inh: 76*; TRAIL sens C8: 4

What do the screens show for `CCOC(=O)c1c(-c2ccc(-c3ccccc3)cc2)csc1NC(=O)CNCCN(C)C`?
CF NFkB block: 17; HIF-2a block: 19; KKLEB cytotox: -8; Peg3 prom inh: 103*; TRAIL sens C8: 16

What do the screens show for `O=C(Nc1ccc2nc(-c3ccco3)[nH]c2c1)c1cccs1`?
CF NFkB block: 4; HIF-2a block: -205; PPC-1+TRAIL kill: 26; KKLEB cytotox: -3; Peg3 prom inh: -190; TRAIL sens C8: 55*

What do the screens show for `Cc1ccc(CSc2nnc(-c3ccc4c(c3)OCO4)o2)cc1`?
CF NFkB block: -5; HIF-2a block: -233; PPC-1+TRAIL kill: 10; KKLEB cytotox: -19; Peg3 prom inh: -105; TRAIL sens C8: 27

Results for O=C(Nc1cnn(C23CC4CC(CC(C4)C2)C3)c1)c1cnn2c(C(F)(F)F)cc(-c3ccco3)nc12 ?
CF NFkB block: 16; HIF-2a block: 2; PPC-1+TRAIL kill: 5; KKLEB cytotox: -25; Peg3 prom inh: 71*; TRAIL sens C8: 64*

What do the screens show for `CSc1ncccc1C(=O)Nc1cccc(S(=O)(=O)N(C)c2ccccc2)c1`?
CF NFkB block: -14; HIF-2a block: 9; KKLEB cytotox: 22; Peg3 prom inh: 12; TRAIL sens C8: 0

How did CC(C)[C@@H](CO)NS(=O)(=O)c1ccc(Br)cc1F do in these assays?
CF NFkB block: 3; HIF-2a block: 9; KKLEB cytotox: 4; Peg3 prom inh: -14; TRAIL sens C8: -4

Results for Cc1ccc(C)c(C(=O)COC(=O)c2cccc(N3C(=O)c4c(C)nc5ccccc5c4C3=O)c2)c1 ?
CF NFkB block: 4; HIF-2a block: -2; PPC-1+TRAIL kill: 65*; KKLEB cytotox: 4; Peg3 prom inh: 1; TRAIL sens C8: 57*

How did Cc1cc(-n2c(C)cc(C(=O)CCl)c2C)no1 do in these assays?
CF NFkB block: 50; HIF-2a block: 14; PPC-1+TRAIL kill: -5; KKLEB cytotox: -12; Peg3 prom inh: 75*; TRAIL sens C8: 32

Screens: PubChem, Sanford-Burnham Center for Chemical Genomics
